This passage reports composite z-score and z-score results from PubChem BioAssay.

Calls of active or inactive are those of the source. Unless noted, no rule for the calls is given here.

The nature of experiment [1]: compounds binding Alexa647 anti-His antibody – biochemical, small-molecule microarray, 635 nm fluorescence, artefact control for SMM control protein annotation, primary screen (AID 1128).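 Also: score merges feature fluorescence with signal-to-noise for each printed compound spot.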 Conditions: higher = more signal.
Experiment [2] deals with Human papillomavirus type 1a E7 protein (residues 1-88). Description: HPV1a E7 small-molecule binders, primary screen, biochemical, small-molecule microarray, residues 1-88, 635 nm (AID 1129). The settings on record: small-molecule microarray binding, fluorescence 635 nm; higher = more signal.
The target in experiment [3] is Focal adhesion kinase 1 (Homo sapiens) (UniProt Q05397). Description: PTK2 protein binding on printed compound slides – biochemical, small-molecule microarray, 635/667 nm fluorescence, BSA, DTT, primary screen (AID 1130).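 Also: composite of spot emission at 667 nm and signal to noise over triplicate slides.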 Conditions: 635 nm fluorescence, higher = more signal.
Focal adhesion kinase 1 (Homo sapiens), sequence (Q05397 whole entry, looked up): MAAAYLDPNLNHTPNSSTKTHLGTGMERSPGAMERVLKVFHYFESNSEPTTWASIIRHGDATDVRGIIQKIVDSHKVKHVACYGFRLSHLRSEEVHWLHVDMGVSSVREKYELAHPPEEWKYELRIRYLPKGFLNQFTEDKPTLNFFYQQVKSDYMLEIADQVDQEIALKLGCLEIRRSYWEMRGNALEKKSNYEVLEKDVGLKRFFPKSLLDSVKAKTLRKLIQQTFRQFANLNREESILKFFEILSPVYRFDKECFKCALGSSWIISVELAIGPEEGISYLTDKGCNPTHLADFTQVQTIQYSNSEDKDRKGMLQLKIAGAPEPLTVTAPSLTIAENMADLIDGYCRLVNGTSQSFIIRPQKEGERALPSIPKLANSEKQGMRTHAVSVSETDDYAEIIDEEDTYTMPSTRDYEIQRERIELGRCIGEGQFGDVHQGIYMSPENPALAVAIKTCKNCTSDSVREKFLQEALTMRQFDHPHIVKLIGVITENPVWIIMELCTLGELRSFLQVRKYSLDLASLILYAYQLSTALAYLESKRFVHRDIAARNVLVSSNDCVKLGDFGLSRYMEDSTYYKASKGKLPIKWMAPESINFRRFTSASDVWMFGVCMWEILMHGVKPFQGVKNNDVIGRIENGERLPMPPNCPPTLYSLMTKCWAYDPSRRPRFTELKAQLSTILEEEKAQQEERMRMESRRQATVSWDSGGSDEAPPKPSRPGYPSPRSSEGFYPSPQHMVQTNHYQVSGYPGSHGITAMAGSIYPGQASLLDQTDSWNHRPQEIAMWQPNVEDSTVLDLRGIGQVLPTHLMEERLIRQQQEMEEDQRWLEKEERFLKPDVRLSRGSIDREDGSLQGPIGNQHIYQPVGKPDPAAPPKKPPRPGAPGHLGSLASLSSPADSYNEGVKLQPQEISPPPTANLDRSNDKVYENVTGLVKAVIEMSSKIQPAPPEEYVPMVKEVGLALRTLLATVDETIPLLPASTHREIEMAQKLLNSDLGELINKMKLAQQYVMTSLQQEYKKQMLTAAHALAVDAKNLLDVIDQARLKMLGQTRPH
Experiment [4] has as its system Fibrinogen (Alexa647-labelled). The experiment can be described thus: Alexa647-fibrinogen binding to printed small molecules – biochemical, small-molecule microarray, 635/667 nm fluorescence, artefact control for SMM control-protein annotation, profiling panel (AID 1131).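 Also: z-score merges 667 nm fluorescence with per-spot signal-to-noise over triplicate slides.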 The settings on record: fibrinogen-A647 binding fluorescence, higher = more signal.
Experiment [5] addresses Follistatin (Homo sapiens) (UniProt P19883). The experiment can be described thus: FST protein binding to printed compounds – biochemical, small-molecule microarray, 635/667 nm fluorescence, primary screen (AID 1132). Conditions: 635 nm fluorescence, higher = more signal.
Experiment [6] has as its target Fibroblast growth factor 2 (Homo sapiens) (UniProt P09038). The experiment can be described thus: basic fibroblast growth factor binding to printed compounds – biochemical, small-molecule microarray, 635/667 nm fluorescence, primary screen (AID 1133). Conditions: FGF2, fluorescence 635/667, higher = more signal.
The nature of experiment [7]: JC-1 mitochondrial potential readout, lung cancer cells – cell-based, A549, JC-1 fluorescence, basal, 24 h, 100 nL, profiling panel (AID 1138).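 Also: A549 lung adenocarcinoma cells under basal conditions with no added stimulus; test concentration not given here.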 The settings on record: higher = more signal.
Another experiment deals with Lefty1. Description: Lefty1 protein binding to printed compounds – biochemical, small-molecule microarray, 635/667 nm fluorescence, primary screen (AID 1139). The settings on record: fluorescence 635/667, higher = more signal.
Experiment [8] has as its system wheat germ agglutinin (Triticum aestivum), Alexa647-labelled. Description: Alexa647-WGA lectin binding to printed small molecules – biochemical, small-molecule microarray, 635/667 nm fluorescence, artefact control for SMM control-protein annotation, profiling panel (AID 1140).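 Also: score merges 667 nm feature emission with signal to noise over triplicate slides.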 Conditions: WGA-A647 binding, 635 nm fluorescence, higher = more signal.
Experiment [9] deals with Luciferin 4-monooxygenase (Photinus pyralis) (UniProt P08659). The experiment can be described thus: inhibition of purified Photinus pyralis luciferase – biochemical, luminescence, purified enzyme, 2006 set, primary screen (AID 1141).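 Also: cell-free assay with purified firefly luciferase at 100 ng per well in PBS; test concentration not given here.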 Conditions: purified firefly luciferase, SteadyGlo luminescence, 30 min; higher = more signal, called active from +8 up or from −8 down.
Luciferin 4-monooxygenase (Photinus pyralis), sequence (P08659 whole entry, looked up): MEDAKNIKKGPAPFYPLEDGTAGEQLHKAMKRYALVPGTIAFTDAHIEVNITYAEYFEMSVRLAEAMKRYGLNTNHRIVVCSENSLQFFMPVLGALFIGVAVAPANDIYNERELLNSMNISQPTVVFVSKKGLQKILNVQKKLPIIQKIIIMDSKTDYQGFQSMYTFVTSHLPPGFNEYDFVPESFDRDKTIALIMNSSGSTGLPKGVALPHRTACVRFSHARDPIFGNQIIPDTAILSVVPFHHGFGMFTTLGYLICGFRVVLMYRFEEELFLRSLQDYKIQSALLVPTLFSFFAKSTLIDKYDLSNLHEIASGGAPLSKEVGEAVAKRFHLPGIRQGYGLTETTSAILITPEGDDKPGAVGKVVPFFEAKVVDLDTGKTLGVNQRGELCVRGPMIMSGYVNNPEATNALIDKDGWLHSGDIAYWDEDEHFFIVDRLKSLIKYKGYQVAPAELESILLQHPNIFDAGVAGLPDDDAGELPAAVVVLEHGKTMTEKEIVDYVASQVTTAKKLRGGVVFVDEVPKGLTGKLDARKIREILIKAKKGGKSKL
Experiment [10] concerns Wnt5a (protein binding on small-molecule microarray). The experiment can be described thus: small molecules binding Wnt5a protein – biophysical, small-molecule microarray, 635/667 nm fluorescence, primary screen (AID 1142).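 Also: fluorescence read at 667 nm with signal to noise per printed feature.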 Conditions: 635 nm fluorescence, higher = more signal.
Experiment [11] is described as follows: ATP-based viability of Huh7 replicon cells – cell-based, CellTiter-Glo luminescence, basal, 48 h, cytotoxicity control for HCV replication inhibitor project, primary screen (AID 1143).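 Also: Huh7 hepatoma cells carrying a hepatitis C replication reporter with no stimulus; test concentration not given here.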 Conditions: higher = more signal, called active from +8 up or from −8 down.
The nature of experiment [12]: Pseudomonas biofilm growth suppression – PAO1 strain, BacTiter-Glo luminescence, LB-PBS, primary screen (AID 1144). The settings on record: P. aeruginosa PAO1 biofilm, 12 h, higher = more signal.
Experiment [13] in a line: basal CRE-LacZ reporter activity in PC12 – cell-based, unstimulated, primary screen (AID 1145). The settings on record: no forskolin, luminescence, 4.5 h, higher = more signal, called active from +8 up or from −8 down.
Experiment [14] can be described thus: forskolin-driven CRE-LacZ activity in PC12 – cell-based, CRE-LacZ reporter, forskolin-stimulated, primary screen (AID 1146).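 Also: PC12 cells with 6xCRE LacZ reporter stimulated by forskolin 10 µM; beta-galactosidase reporter signal reflecting CREB driven transcription.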 The settings on record: luminescence, 4.5 h, higher = more signal, called active from +8 up or from −8 down.
Experiment [15] has as its target Streptavidin (Streptomyces avidinii) (UniProt P22629). Description: compounds binding control protein streptavidin – biophysical, small-molecule microarray, 635/667 nm fluorescence, artefact control for SMM compound annotation, primary screen (AID 1147).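 Also: signal reflects streptavidin binding to arrayed compounds as a control protein.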 Conditions: higher = more signal.
Experiment [16] in a line: probe aInhba binding on compound microarray – biochemical, small-molecule microarray, 635/667 nm fluorescence, primary screen (AID 1148).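 Also: score merges 667nm spot fluorescence with signal-to-noise for antibody binding to printed compounds.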 The settings on record: higher = more signal.
Experiment [17] deals with Torsin-1A (Homo sapiens) (UniProt O14656). Description: TOR1A wild-type binding on microarray – cell lysate, small-molecule microarray, lysate, 635/667 nm, primary screen (AID 1149). The settings on record: COS7 hTOR1A-WT lysate, 635 nm fluorescence, higher = more signal.
Torsin-1A (Homo sapiens), sequence (O14656 whole entry, looked up): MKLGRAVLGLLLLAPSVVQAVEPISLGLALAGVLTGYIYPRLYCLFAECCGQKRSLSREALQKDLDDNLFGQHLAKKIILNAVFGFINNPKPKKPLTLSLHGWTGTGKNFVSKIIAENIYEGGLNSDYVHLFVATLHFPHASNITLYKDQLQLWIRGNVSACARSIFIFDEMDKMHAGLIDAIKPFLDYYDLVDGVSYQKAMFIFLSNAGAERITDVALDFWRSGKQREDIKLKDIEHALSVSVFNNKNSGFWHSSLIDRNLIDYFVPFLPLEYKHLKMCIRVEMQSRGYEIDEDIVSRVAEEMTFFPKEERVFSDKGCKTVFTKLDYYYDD
The target is the same in experiment [18]. The experiment can be described thus: torsin A mutant lysate binding on microarrays – cell lysate, small-molecule microarray, COS7 lysate, 635/667 nm fluorescence, primary screen (AID 1150).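 Also: score pools 667 nm emission and signal to noise measuring lysate protein binding.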 The settings on record: COS7 hTOR1A mutant lysate, 635 nm fluorescence, higher = more signal.
The subject of experiment [19] is Sonic hedgehog protein (Shh). The experiment can be described thus: Sonic hedgehog microarray binding compounds – biochemical, small-molecule microarray, 635/667 nm fluorescence, primary screen (AID 1151).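 Also: Shh protein binding to compounds spotted on small-molecule microarray slides; score combines spot fluorescence intensity with signal-to-noise across triplicate slides.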 The settings on record: 635 nm fluorescence, higher = more signal.

Fibroblast growth factor 2 (Homo sapiens), sequence (P09038 whole entry, looked up): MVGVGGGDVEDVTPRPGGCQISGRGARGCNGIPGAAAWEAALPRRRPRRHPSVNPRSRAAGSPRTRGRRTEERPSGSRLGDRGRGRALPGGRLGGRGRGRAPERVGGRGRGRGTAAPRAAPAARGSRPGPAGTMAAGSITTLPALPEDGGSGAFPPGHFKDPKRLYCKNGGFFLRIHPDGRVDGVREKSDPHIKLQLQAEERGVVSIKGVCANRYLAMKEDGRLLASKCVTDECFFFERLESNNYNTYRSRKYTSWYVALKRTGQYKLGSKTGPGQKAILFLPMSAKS
Follistatin (Homo sapiens), sequence (P19883 whole entry, looked up): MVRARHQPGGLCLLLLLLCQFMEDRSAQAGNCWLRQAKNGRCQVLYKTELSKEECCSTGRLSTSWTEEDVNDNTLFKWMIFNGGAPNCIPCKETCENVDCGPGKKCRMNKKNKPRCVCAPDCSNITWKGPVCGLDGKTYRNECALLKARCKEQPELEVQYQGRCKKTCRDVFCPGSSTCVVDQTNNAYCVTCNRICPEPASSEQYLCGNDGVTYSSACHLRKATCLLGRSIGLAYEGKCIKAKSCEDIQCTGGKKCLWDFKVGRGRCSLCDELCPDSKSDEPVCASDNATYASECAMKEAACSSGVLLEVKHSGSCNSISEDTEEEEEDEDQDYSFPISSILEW
Streptavidin (Streptomyces avidinii), sequence (P22629 whole entry, looked up): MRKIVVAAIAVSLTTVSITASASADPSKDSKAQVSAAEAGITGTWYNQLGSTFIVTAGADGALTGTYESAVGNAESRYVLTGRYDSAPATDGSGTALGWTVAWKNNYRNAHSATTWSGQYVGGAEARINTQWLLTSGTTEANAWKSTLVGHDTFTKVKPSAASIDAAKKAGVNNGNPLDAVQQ

`O=C(NCc1ccccc1)[C@@]1(CCS(=O)(=O)c2ccccc2)N=C(c2ccc(OCCCO)cc2)O[C@H]1c1ccccc1`: the composite z-score in experiment [1] is 1.52; in experiment [2] it was 1.26; in [3], 0.54; in [4], 0.994; in experiment [5], 1.21; in experiment [6], -0.0657. Moreover, the composite z-score was determined as 0.116 with Lefty1; 1.1 in experiment [8]; 0.794 in experiment [10]; 1.8 in experiment [15]; 0.212 in [16]; 1.35 with Torsin-1A (Homo sapiens) [17]. Further, the figures for the composite z-score (with Torsin-1A (Homo sapiens) [18]; in experiment [19]) were 1.16 and -0.756, respectively. In addition, the z-score in experiment [7] was -0.346; in experiment [9], 0.548 (inactive); in experiment [11], -2.09 (inactive); in experiment [12] it was -0.847 (inactive); in experiment [13], -0.435 (inactive); in [14], -0.516 (inactive).

On to `C=CCC(OC(C)=O)[C@@H]1[C@@H](N(Cc2ccc(-c3cccc(C(F)(F)F)c3)o2)C(=O)Cc2ccc(F)cc2)c2cc(OCCCO)ccc2N1C(=O)Cc1ccc(OC)cc1` (stereo not given in full), for which the composite z-score is -0.775 in experiment [1]; -2.07 in experiment [2]; -0.572 in experiment [3]; -0.0256 in [4]; 0.346 in [5]; -0.308 in experiment [6]. The composite z-score in the experiment on Lefty1 is -0.0727; in [8], 0.114; in [10], -0.186; in experiment [15] it was -1.07; in experiment [16], -0.183; with Torsin-1A (Homo sapiens) [17], -2.21. The composite z-score is -0.945 in the experiment with Torsin-1A (Homo sapiens) [18] and 0.392 in experiment [19]. Further, the z-score in experiment [7] is 0.812; in experiment [9], 0.175 (inactive); in experiment [11], -0.705 (inactive); in [12], -1.63 (inactive); in experiment [13], 0.236 (inactive); in experiment [14], 0.239 (inactive).

As for `[N-]=[N+]=NCc1ccccc1C[C@]1(C(=O)N2CCOCC2)N=C(c2ccc(OCCCO)cc2)O[C@H]1c1ccccc1N=[N+]=[N-]`, the composite z-score was determined as 0.595 in experiment [1]; 1.23 in experiment [2]; 0.0652 in experiment [3]; 0.987 in experiment [4]; 1.33 in [5]; 0.823 in [6]. The composite z-score came out at 1.31 in the experiment with Lefty1; 1.03 in [8]; 0.774 in [10]; 0.808 in experiment [15]; 0.0179 in experiment [16]; 1.49 with Torsin-1A (Homo sapiens) [17]. Also, the composite z-score with Torsin-1A (Homo sapiens) [18] is 1.44; in experiment [19] it was 1.02. Further, the z-score in experiment [7] is 0.274; in [9], -7.46 (inactive); in experiment [11] it was -5.5 (inactive); in experiment [12] it was -0.447 (inactive); in experiment [13], -0.0017 (inactive); in experiment [14], -1.86 (inactive).

For `CN1C2C=C(CCCO)C(C3C(=O)N(C(N)=O)C(=O)C32)C1c1ccc(CN2CCCC2)cc1` (stereo not given), the composite z-score was 0.161 in [1]; -0.697 in experiment [2]; -0.311 in experiment [3]; -0.929 in experiment [4]; -0.0168 in experiment [5]; 0.0692 in [6]. For the same compound, the composite z-score in the experiment on Lefty1 was -0.484; in experiment [8] it was -0.0816; in experiment [10] it was 0.269; in [15], -0.411; in experiment [16], -0.299; in the experiment with Torsin-1A (Homo sapiens) [17], -0.14. The composite z-score was -0.266 in the experiment with Torsin-1A (Homo sapiens) [18] and -0.138 in experiment [19]. In addition, the z-score in experiment [7] is -0.637; in [9], 0.73 (inactive); in [11] it was 1.23 (inactive); in experiment [12] it was -0.938 (inactive); in experiment [13], -0.83 (inactive); in [14], 1.31 (inactive).

On to `COCCOC(=O)N1C(=O)[C@@]2(c3cc(C#CC4=CCCCC4)ccc31)[C@H](c1ccc(O)cc1)N1[C@H](c3ccccc3)[C@H](c3ccccc3)OC(=O)[C@H]1[C@@H]2C(N)=O`, for which the composite z-score in experiment [1] came out at 0.711; in experiment [2], 1.08; in [3], 0.334; in experiment [4], 0.644; in experiment [5], 1.32; in [6], 1.57. Also, the composite z-score in the experiment on Lefty1 was 1.23; in [8], 0.766; in experiment [10], 0.824; in experiment [15], 0.17; in experiment [16], -0.598; with Torsin-1A (Homo sapiens) [17] it was 0.0873. Moreover, the composite z-score with Torsin-1A (Homo sapiens) [18] was determined as 0.522; in experiment [19], 2.07. In addition, the z-score in experiment [7] is -0.858; in [9], -1.37 (inactive); in experiment [11] it was -1.83 (inactive); in [12], -0.591 (inactive); in experiment [13] it was 0.0695 (inactive); in experiment [14] it was 0.124 (inactive).
